Assay outcomes as filed in PubChem.
CF NFkB inh = inhibitors of cystic fibrosis induced NF-kB; KKLEB NF-kB-GFP reporter, PAF-induced, GFP fluorescence overnight; inhibition, % at 5 µM; 360,000 compounds, 0.86% hits; AID 588850;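 active = at least 50% inhibition at 5 µM, scaled per plate between neutral and stimulator controls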;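 note: PAF is a Pseudomonas aeruginosa culture filtrate used as stimulus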
TWEAK-Fn14 inh = inhibitors of TWEAK-Fn14 interaction signaling; inhibition, % at 10 µM; 360,000 compounds, 2% hits; TWEAK-stimulated Fn14 reporter cells, luciferase luminescence, 8 h; AID 1159606; in the data active = inhibition above about 50%
Peg3 prom inh-1 = inhibitors of Peg3 promoter; HeLa PEG-Prom luciferase reporter, luminescence, overnight; inhibition, % at 20 µM; 360,000 compounds, 1.7% hits;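 active = inhibition of at least 50% at 20 µM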
KKLEB tox = counter-screen for CF NF-kB inhibitors: cytotoxicity; KKLEB CF airway cells viability, ATPlite luminescence, overnight; stronger effect = lower value; cells stimulated with P. aeruginosa culture filtrate; activity change (cytotoxicity), % at 5 µM; 360,000 compounds, 0.36% hits; AID 602141;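 active = corrected activity change at or below -50% at 5 µM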
HIF-2a inh = inhibitors of HIF-2a. 786-0 RCC cells HIF-2a reporter, luciferase luminescence, overnight. inhibition, % at 18.8 µM. 360,000 compounds, 0.72% hits. AID 624352;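 active = inhibition of the luminescence signal of 40% or more relative to plate controls, in a single-dose primary screen at 18.75 µM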
TROY NFkB inh = blocks TROY-dependent signaling in reporter cells | 360,000 compounds, 0.98% hits | Q293 LMP1-TROYcd NF-kB luciferase reporter, 4 h | inhibition, % at 10 µM;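 active = compounds whose plate-normalised and pattern-corrected inhibition of the luciferase reporter signal at the single screening dose is 50% or more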
Peg3 prom inh-2 = Peg3 promoter inhibition confirmation. shares compounds with Peg3 prom inh-1. HeLa PEG-Prom luciferase reporter, luminescence, overnight. inhibition, % at 20 µM. 1,300 compounds, 84% hits. AID 602417;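 active = at 20 µM dose, 40% or more inhibition averaged across four replicates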
A number is an active result; i = inactive; nt = not tested or not shown. Compounds with a hit are over-represented: about 4% of the library has one in this group of screens.

SMILES	CF NFkB inh	TWEAK-Fn14 inh	Peg3 prom inh-1	KKLEB tox	HIF-2a inh	TROY NFkB inh	Peg3 prom inh-2
Cc1ccc(C)c(NC(=O)CCN2CCc3ccccc3C2)c1	i	i	i	i	i	i	nt
COc1cccc(N(C(=O)CS(=O)CC(=O)Nc2ccc(F)cc2)C(C(=O)NC2CCCCC2)c2cccs2)c1 (stereo not drawn)	i	i	60	i	i	i	i
O=c1oc2ccccc2cc1-c1cn2ccccc2n1	i	97	79	-78	66	71	65
CCOC(=O)[C@@H]1[C@H]2COc3cc(OC)ccc3[C@@H]2N2C(=O)N(c3ccc(C(F)(F)F)cc3)C(=O)[C@@]12C	i	i	i	i	i	i	nt
Cc1sc2ncnc(N3CCC(C(=O)NNC(=O)c4ccccc4Cl)CC3)c2c1C	i	i	i	i	i	i	nt
O=C(C[C@@H]1C/C=C\C[C@@H](Cc2ccc(F)cc2)C(=O)OC[C@@H](Cc2ccccc2)NC1=O)N[C@H](CO)Cc1ccccc1	i	i	63	i	i	i	i
CC(=O)c1cccc(NC(=O)N2CCCC(C(=O)c3cc(F)ccc3F)C2)c1 (stereo not drawn)	i	i	i	i	i	i	nt
CCCCN(C)C(=O)c1ccc(Nc2nc(C(N)CCc3ccccc3)cs2)nc1 (stereo not drawn)	i	i	61	i	i	i	83
Cc1ccc(S(=O)(=O)NC2CCOC(C)(C)C2)cc1 (stereo not drawn)	i	i	i	i	i	i	nt
COCCNC(=O)/C(C#N)=C/C=C/c1ccccc1[N+](=O)[O-]	i	i	53	i	i	i	i
CC(=O)N1CCN(CC(=O)Nc2cc(S(=O)(=O)N3CCCCC3)ccc2C)CC1	i	i	i	i	i	i	nt
CN(C)CCCN(CCCN(C)C)C(=S)Nc1ccc(S(=O)(=O)N2CCOCC2)cc1	i	i	i	i	i	i	nt
Cc1nc(NC(=O)/C=C/c2ccccc2)sc1C(=O)Nc1ccc(Cl)cc1	i	i	53	i	i	i	i
CC1(C(=O)NCc2cccc3ccccc23)CCN1C(=O)Cc1ccc(-c2ccccc2)cc1 (stereo not drawn)	i	i	53.3	i	i	i	51.4
Cc1cc(NC(c2cccnc2)c2ccc3cccnc3c2O)no1 (stereo not drawn)	i	i	73.1	i	i	nt	69.4
CCCCCCOc1ccc(/C(C)=N/NC2=NCCN2)cc1	i	i	108	i	i	i	98
C(=Cc1c[nH]c2ccccc12)c1ccc2ccccc2n1	i	73.3	72.1	i	i	i	i
CCOc1ccc(Nc2c3ccccc3nc3ccccc23)cc1	i	i	84.6	i	i	i	84.6
COCc1nnc(NC(=O)CCS(=O)(=O)c2ccccc2)s1	i	i	i	i	i	i	nt
O=C(O)c1ccc(CN2C(=O)c3cccc4c([N+](=O)[O-])ccc(c34)C2=O)cc1	i	53	103	i	i	71	90
CCCCNc1ccc2c3c(cccc13)C(=O)N(CCCC)C2=O	i	i	i	i	i	i	nt
CCCCN(C(=O)C1CC(=O)N(c2ccc(OC)cc2OC)C1)c1c(N)n(CC(C)C)c(=O)[nH]c1=O (stereo not drawn)	i	i	i	i	i	i	nt
Cc1ccc(/C=C2\SC(=S)N(CCCC(=O)NNC(=O)c3ccccc3O)C2=O)cc1	i	87	80	i	91	69	82
OC[C@@H]1[C@@H](c2ccc(Cl)cc2)C(c2cccc(Cl)c2)=NN1c1ccccc1	i	62	54	i	i	i	65
COc1ccc(CCn2c(O)c(C=Nc3cccc(F)c3)c(=O)[nH]c2=O)cc1OC	i	i	i	i	i	i	nt
CCN(CC)CCC(c1ccc(N(C)C)cc1)c1c(OC)cc(OC)c2c(-c3ccccc3)cc(=O)oc12 (stereo not drawn)	i	i	84	i	i	i	i
COc1cc(-c2cc(C(=O)Nc3ccc(C)c(S(=O)(=O)N4CCOCC4)c3)c3ccccc3n2)cc(OC)c1OC	i	i	52	i	i	i	i
